PLCg1 inh = inhibitors of human phospholipase C gamma1; purified PLC-gamma1, fluorogenic substrate, fluorescence; 0.84% of 370,000 active; inhibition, % at 12.2 µM; P19174; in the data active = inhibition above about 9.5%
Target sequence (P19174 whole entry, looked up): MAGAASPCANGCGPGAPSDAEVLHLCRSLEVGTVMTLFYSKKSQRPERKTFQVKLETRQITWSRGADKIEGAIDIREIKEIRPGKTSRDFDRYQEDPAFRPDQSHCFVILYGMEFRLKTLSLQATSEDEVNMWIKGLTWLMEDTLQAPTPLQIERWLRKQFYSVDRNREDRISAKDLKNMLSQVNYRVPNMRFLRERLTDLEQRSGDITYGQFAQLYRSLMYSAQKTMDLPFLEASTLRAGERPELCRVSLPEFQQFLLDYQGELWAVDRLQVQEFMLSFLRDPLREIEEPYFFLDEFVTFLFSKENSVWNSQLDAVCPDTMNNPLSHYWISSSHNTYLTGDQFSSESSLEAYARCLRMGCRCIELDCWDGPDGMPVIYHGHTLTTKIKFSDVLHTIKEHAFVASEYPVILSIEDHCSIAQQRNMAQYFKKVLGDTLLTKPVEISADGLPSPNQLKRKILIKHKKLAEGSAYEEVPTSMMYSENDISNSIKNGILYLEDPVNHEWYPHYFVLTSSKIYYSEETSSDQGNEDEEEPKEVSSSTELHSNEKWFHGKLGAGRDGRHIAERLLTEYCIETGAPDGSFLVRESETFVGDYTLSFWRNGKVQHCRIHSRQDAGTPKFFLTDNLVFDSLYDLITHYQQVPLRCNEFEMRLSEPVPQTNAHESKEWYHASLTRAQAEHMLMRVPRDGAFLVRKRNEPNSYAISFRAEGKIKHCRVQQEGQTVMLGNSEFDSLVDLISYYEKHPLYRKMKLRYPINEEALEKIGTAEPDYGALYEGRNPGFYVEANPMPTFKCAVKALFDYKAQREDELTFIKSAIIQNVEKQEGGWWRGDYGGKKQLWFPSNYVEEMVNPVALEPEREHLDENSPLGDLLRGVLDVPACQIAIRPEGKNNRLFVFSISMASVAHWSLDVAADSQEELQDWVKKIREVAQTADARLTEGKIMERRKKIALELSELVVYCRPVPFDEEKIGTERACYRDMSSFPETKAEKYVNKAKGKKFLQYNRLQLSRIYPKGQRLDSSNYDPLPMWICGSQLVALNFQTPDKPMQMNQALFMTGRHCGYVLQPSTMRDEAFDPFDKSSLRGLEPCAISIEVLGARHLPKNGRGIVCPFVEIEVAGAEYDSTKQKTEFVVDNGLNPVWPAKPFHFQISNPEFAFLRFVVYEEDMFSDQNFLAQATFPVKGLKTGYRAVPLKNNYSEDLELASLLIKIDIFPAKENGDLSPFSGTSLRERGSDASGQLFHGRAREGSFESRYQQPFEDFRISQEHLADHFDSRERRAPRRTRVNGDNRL
ADAM17 inh = inhibitors of human ADAM17; P78536; recombinant ADAM17, EDANS/DABCYL FRET peptide cleavage; inhibition, % at 6.95 µM; 0.83% of 370,000 active; AID 720648;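 active = inhibition above the mean of compounds lying between control limits plus 3 SD, set per campaign, cut at about 8.5% in these data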;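 also: 0% = DMSO-only wells as the low control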
PLC-beta3 inh = blocks human PLC-beta3 enzyme activity. inhibition, % at 12.2 µM. AID 720704. Q01970. 0.18% of 370,000 active. Purified PLC-beta3, fluorogenic substrate, fluorescence;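 also: 0% = median of compound wells on plate and 100% = full blocker control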
proKLK7 act = proKLK7 (human) activation, primary screen; activation, % at 7 µM; 0.9% of 370,000 active; purified proKLK7, EDANS-DABCYL substrate fluorescence; 100% is mature enzyme control, 0% vehicle;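 active = activation above the mean of all tested compounds plus 3 SD, computed per campaign excluding outliers beyond control limits, cut at about 13% in these data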
ADAM10 inh = inhibits human ADAM10. 0.62% of 370,000 active. O14672. recombinant ADAM10, EDANS/DABCYL FRET peptide cleavage, 3 h. inhibition, % at 7 µM;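 active = inhibition above a per-campaign cutoff equal to the mean of compounds falling between control-based bounds plus 3 SD, cut at about 20% in these data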;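 also: 0% = DMSO wells while the 100% control is not disclosed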
PLCgamma1 ctr = counter-screen for PLC-beta3 inhibitors: inhibitors of human PLC-gamma1 | shares compounds with PLCg1 inh | purified PLC-gamma1, fluorogenic substrate, fluorescence | inhibition, % at 12.3 µM | 3.1% of 3,300 active | AID 743258; in the data active = inhibition above about 9.5%
PLCb3 confirm = confirmation of human PLC-beta3 inhibitors. shares compounds with PLCg1 inh. 1% of 3,300 active. purified PLC-beta3, fluorogenic substrate fluorescence. inhibition, % at 12.3 µM
Active calls of the source: *; i = inactive; / = no result given. Most compounds without a hit are left out; they make up all but 2.9% or so of the library. Rule as the data show it, unless noted: active = inhibition above about 11%; inactive = the rest.

SMILES	PLCg1 inh	ADAM17 inh	PLC-beta3 inh	proKLK7 act	ADAM10 inh	PLCgamma1 ctr	PLCb3 confirm
CCCCNC(=O)C[C@@H]1C[C@@]2(C(=O)OC)CCCCC=C2N(Cc2cccc3ccccc23)C1=O	11*	-2	-2	0	-16	-1	4
Cc1ccc(S(=O)(=O)N2O[C@@H](c3ccccc3)C[C@H]2CON2C(C)(C)CCCC2(C)C)cc1	11*	3	13*	/	4	0	-5
COC[C@H]1CCCN1c1ccc2c(c1)O[C@H]1CCN(C1)S2(=O)=O	1	-2	3	0	-2	/	/
Cc1ccc(C)c(OCc2nc(-c3cccnc3)no2)c1	9.8*	3	0	0	4	-6	-9
COC(=O)C1CN(C2CCCC2)CCS(=O)(=O)N1Cc1cn(Cc2ccc(C)cc2)nn1 (stereo not drawn)	2	4	5	0	15	/	/
O=C(O)CC/C(=N/NC(=O)CNC(=O)Cc1ccc(Cl)cc1)c1ccccc1	-8	-4	-18	-4	-9	/	/
Clc1c(-c2ccccc2)nc2ccccn12	-8	-21	-12	0	-61	/	/
Clc1ccccc1OCCN1CCC(Cc2ccccc2)CC1	20*	-2	18*	0	3	0	-5
Clc1ccc(C2CSc3c4ncnc-4ncn32)cc1 (stereo not drawn)	11*	4	3	1	6	-8	-1
CCCNC(=O)C(Cc1ccc(OC)cc1)NC(=O)c1ccc(Cl)cc1 (stereo not drawn)	13*	5	8	0	6	-6	0
CC(C)(C)c1ccc(CNc2nc(-c3ccccn3)nnc2-c2ccccc2)cc1	18*	-2	5	/	1	14*	15*
O=C(N/C(=C\c1ccccc1)C(=O)N1CCCCCC1)c1ccccc1	9.6*	-5	0	-1	1	-3	-1
C/C(=N\Nc1ccc(S(=O)(=O)N2CCOCC2)cc1[N+](=O)[O-])C(C)C	10*	-1	-1	0	-1	-1	-2
COC(=O)c1cc(-c2ccc(C)cc2)n[nH]1	10*	5	4	0	15	-6	-3
COC(=O)CSC1=C(C#N)C(=O)NC2(CCCCC2)S1	16*	6	9	0	3	-6	-7
c1ccc(N2CCOCCOCCOCCOCC2)cc1	12*	1	5	0	7	2	2
O=C(NCc1cccs1)C1CCN(c2nc3ccccc3o2)CC1	9.7*	2	3	0	4	-2	-4
COc1ccc(CNC(=O)CCS(=O)(=O)c2cccc3nonc23)cc1	-2	-8	0	0	-4	/	/
O=C(NCCCN1CCCC1=O)Nc1ccccc1F	11*	-6	-6	0	-10	-5	0
COC(=O)[C@]12CCCCC=C1N(Cc1ccc(Cl)cc1Cl)C(=O)[C@H](CC(=O)N1CCSCC1)C2	1	3	5	0	13	/	/
Brc1ccc(-c2cn3nc4c(nc3n2)CCCC4)cc1	-178	-37	-252	-2	-119	/	/
Cc1cc(C(=O)NC(=S)Nc2cccc(C(=O)O)c2C)ccc1[N+](=O)[O-]	9.8*	4	5	0	9	4	1
O=C1COc2ccc(C(=O)COC(=O)CCCOc3ccccc3)cc2N1	1	7	11*	-1	-13	-6	-3
C[C@H](O)[C@@H]1CN2CCc3c([nH]c4cccc(-c5ccccc5)c34)[C@@H]2C[C@@H]1N(C)C(=O)Nc1ccccc1	-56	-14	-73	-2	-50	/	/
Cc1ccc(-c2cc(N)n(-c3ccc(C)cc3)n2)cc1	-1	0	-4	-1	1	/	/
SMILES	PLCg1 inh	ADAM17 inh	PLC-beta3 inh	proKLK7 act	ADAM10 inh	PLCgamma1 ctr	PLCb3 confirm
O=C(Nc1sc2c(c1-c1nc3ccccc3s1)CCNC2)C(F)(F)F	-161	-34	-200	/	-121	/	/
CO[C@H]([C@H](C)/C=C/N(C)C=O)[C@@H](C)C(=O)CC[C@H](C)[C@H](O)[C@H](C)[C@H]1OC(=O)/C=C/C(C)=C/C[C@H](O)C[C@@H]2C=CC[C@@H](C[C@H](OC)[C@@H](C)[C@@H](OC)C[C@@H](OC)[C@@H]1C)O2	2	2	2	/	16	/	/
CC(C)c1ccc(OCC(=O)Nc2ccc3oc(=O)ccc3c2)cc1	-28	-13	-39	-1	-37	/	/
Cc1cccc(C(=O)Nc2c(-c3ccccc3)nc3ncccn23)c1	-270	-77	-329	9	-257	/	/
COc1ccc(/C=N/Nc2nnc(C)n2N)cc1OC(C)=O	11*	-1	0	1	9	-8	-2
O=[N+]([O-])c1ccc(Sc2ncccn2)c([N+](=O)[O-])c1	12*	1	2	0	3	10*	8
CNC(=S)N/N=C/c1ccc(-c2ccc(Cl)c([N+](=O)[O-])c2)o1	3	-1	-2	0	-3	/	/
NC(=O)c1ccc(NS(=O)(=O)c2ccc(Br)s2)cc1	9.7*	1	-2	0	7	-4	-3
O=C(NC1CCCCN(Cc2cccc(C(F)(F)F)c2)C1=O)c1cccc(F)c1 (stereo not drawn)	1	-1	0	1	3	/	/
Nc1[nH]c(C(=O)c2ccccc2)c(-c2ccncc2)c1C(=O)NC1CC1	10*	0	2	1	3	-6	-3
O=C(Nc1ccccc1)C1=C[C@H](C2CCCCC2)C[C@H](OCc2ccc(CO)cc2)O1	4	7	5	1	16	/	/
CC(=O)NS(=O)(=O)c1ccc(N=NN2CCOCC2)cc1	9.8*	5	11*	1	14	-2	0
O=S1(=O)c2ccc(N3CCC[C@H]3CO)cc2OCCCN1C1CC1	-5	-4	-4	-1	-4	/	/
COc1ccc(C2Nc3ccccc3C(=O)N2Cc2ccccc2)cc1COc1ccccn1 (stereo not drawn)	-290	-250	-338	1	i	/	/
COc1ccc([N+](=O)[O-])cc1NC(=O)c1cn(-c2ccc(C)c(C)c2)c(=O)c2ccccc12	11*	4	6	0	2	-4	-2
O=C(c1nnsc1S(=O)(=O)c1ccc(Cl)cc1)N1CCOCC1	18*	-1	7	0	9	9	0
COc1ccc(C)cc1S(=O)(=O)N(CC(=O)N1CCOCC1)c1cc(C)cc(C)c1	10*	2	-2	0	-2	0	2
CCOC(=O)C(CCCOc1ccccc1C)C(=O)OCC	12*	6	-11	1	7	-5	-2
CCOC(=O)C1=NOC(C(=O)NC2CCCC2)(C(=O)C2CC2)C1 (stereo not drawn)	-2	-3	-2	0	-14	/	/
COc1ccc(C2Nc3ccccc3C(=O)N2Cc2ccccc2)cc1OC (stereo not drawn)	-339	-401	-491	-1	i	/	/
